In PubChem BioAssay (NCATS):
Inconclusive results are not listed. Entries that show only a call come without a potency. Active and inactive are the calls of the source. The call rests on the fitted dose curve; in most records, active means well fitted curve in the direction sought with a large enough effect; inconclusive means small, poorly fitted or top-dose-only effect, or another doubt; inactive means no such curve, though single readings can be large; an effect the other way counts as inactive or inconclusive.

The compounds below were run against Alpha-galactosidase (Coffea arabica) (UniProt Q42656) (assay: Counterscreen for Glucocerebrosidase Inhibitors: qHTS Assay for Coffee Bean alpha-Galactosidase at pH 4.5 (AID 957)). Conditions: purified coffee bean alpha-galactosidase, fluorogenic substrate; series mostly up to 76.9 µM.
Procedure, shortened: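 Green coffee bean enzyme (2 nM final) was incubated with compounds (0.7 nM to 77 uM) and 4-methylumbelliferyl alpha-D-galactopyranoside (80 uM final) in 50 mM citric acid, 0.005% Tween-20, pH 4.5, 20 min at room temperature; AC50 from Hill fits.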

Sequence of Alpha-galactosidase (Coffea arabica) (Q42656 whole entry, looked up): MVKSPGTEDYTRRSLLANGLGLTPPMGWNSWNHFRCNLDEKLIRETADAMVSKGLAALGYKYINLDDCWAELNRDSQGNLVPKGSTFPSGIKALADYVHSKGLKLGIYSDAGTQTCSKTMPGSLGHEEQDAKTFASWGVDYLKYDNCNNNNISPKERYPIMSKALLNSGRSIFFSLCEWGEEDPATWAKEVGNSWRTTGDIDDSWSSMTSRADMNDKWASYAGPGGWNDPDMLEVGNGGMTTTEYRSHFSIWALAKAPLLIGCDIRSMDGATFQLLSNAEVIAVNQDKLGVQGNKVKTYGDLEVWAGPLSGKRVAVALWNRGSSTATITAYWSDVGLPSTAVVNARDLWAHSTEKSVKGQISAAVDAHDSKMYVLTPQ

SMILES	outcome
N#CCCN	inactive
Cc1sc2ccccc2c1CC1=NCCN1	inactive
CN(N=O)c1ccc(O)c(O)c1	inactive
CN1CCc2cc(O)cc3c2[C@H]1Cc1ccc(O)c(O)c1-3	inactive
C[N+](C)(C)CC#CCN1CCCC1=O	inactive
CN1CCC(c2c[nH]c3ccc(O)cc23)CC1	inactive
C[N+]1(C)CCC(OC(=O)C(c2ccccc2)c2ccccc2)CC1	inactive
C[N+](C)(C)CCOC(=O)CBr	inactive
CN(N=O)c1cc(O)ccc1O	inactive
c1ccc2c(c1)[I+]c1ccccc1-2	inactive
COc1ccc2c(c1)/C(=C/c1cnc[nH]1)C(=O)N2	inactive
Cc1c2ccncc2c(C)c2c1[nH]c1ccccc12	inactive
CCCn1c(=O)c2[nH]c(C3CCCC3)nc2n(CCCOC(=O)c2ccc(S(=O)(=O)F)cc2)c1=O	inactive
C[N+](C)(C)CC#CCOC(=O)Nc1cccc(Cl)c1	inactive
CCCN(CCC)[C@H]1CCc2c(F)ccc(O)c2C1	inactive
NC(=O)c1cc(N2CC2)c([N+](=O)[O-])cc1[N+](=O)[O-]	inactive
NCCc1ccc(S(=O)(=O)F)cc1	inactive
NC(=O)COc1c(F)cc(SCCNS(=O)(=O)c2ccccc2)cc1F	inactive
CC(C)(C)c1cc(C=C(C#N)C#N)cc(C(C)(C)C)c1O	inactive
N[C@@H](Cn1oc(=O)[nH]c1=O)C(=O)O	inactive
O=C(O)c1cc[c]([Hg][Cl])cc1	inactive
Clc1ccc(N2C[C@H]3CC[C@@H](C2)N3)nn1	inactive
Cc1[nH]c2ccc(O)cc2c1CCN	inactive
CCCN(CCC)CCc1ccc(O)c(O)c1	inactive
OCc1cnc[nH]1	inactive
NNC(=O)c1ccc(O)cc1	inactive
C[N+]1(C)[C@@H]2CC[C@H]1CC(OC(=O)c1c[nH]c3ccccc13)C2 (some centres not stated)	inactive
COc1ccc2[nH]cc(CCN)c2c1	inactive
c1ccc2c(N3CCNCC3)cccc2c1	inactive

These compounds were tested against Pyruvate kinase PKM (Homo sapiens) (UniProt P14618) (assay: qHTS Assay for Inhibitors of Human Muscle Pyruvate Kinase (AID 958)). Conditions: purified human PKM enzyme activity; series mostly up to 57.5 µM.
Procedure, shortened: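 Human PKM2 activity is measured as ATP generation, detected by luciferase-coupled luminescence. The enzyme (0.1 nM) acts on 0.5 mM PEP and 0.1 mM ADP for 1 h at ambient temperature; data are normalized to uninhibited and full-inhibition wells.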

Sequence of Pyruvate kinase PKM (Homo sapiens) (P14618 whole entry, looked up): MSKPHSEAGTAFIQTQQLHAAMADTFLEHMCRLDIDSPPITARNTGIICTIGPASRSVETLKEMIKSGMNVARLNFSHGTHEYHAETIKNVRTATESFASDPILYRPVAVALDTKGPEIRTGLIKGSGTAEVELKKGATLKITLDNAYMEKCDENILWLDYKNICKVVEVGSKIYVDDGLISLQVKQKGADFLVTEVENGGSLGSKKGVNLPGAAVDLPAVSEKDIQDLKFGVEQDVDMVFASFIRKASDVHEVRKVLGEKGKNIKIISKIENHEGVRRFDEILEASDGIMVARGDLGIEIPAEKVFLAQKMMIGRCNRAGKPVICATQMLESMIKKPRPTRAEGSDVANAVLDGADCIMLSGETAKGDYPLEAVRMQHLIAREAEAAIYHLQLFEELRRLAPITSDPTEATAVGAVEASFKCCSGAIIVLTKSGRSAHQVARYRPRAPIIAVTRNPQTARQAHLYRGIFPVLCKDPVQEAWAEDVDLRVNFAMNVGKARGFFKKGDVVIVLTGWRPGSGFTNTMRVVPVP

SMILES	Potency
O=c1c2ccccc2[se]n1-c1ccccc1	10 µM (active)
CN(N=O)c1ccc(O)c(O)c1	inactive
CN1CCc2cc(O)cc3c2[C@H]1Cc1ccc(O)c(O)c1-3	inactive
CN(N=O)c1cc(O)ccc1O	inactive
O=C(O)c1cc[c]([Hg][Cl])cc1	2.51 µM (active)

What follows are compounds tested against Pyruvate kinase (Leishmania mexicana) (UniProt Q27686) (assay: qHTS Validation Assay for Activators of Leishmania Mexicana Pyruvate Kinase (AID 959)). Conditions: purified L. mexicana pyruvate kinase, enzyme activity; series mostly up to 57.5 µM.
Procedure, shortened: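 The enzyme is a highly purified E451W mutant of LmPYK used at 0.2 nM. It converts 0.5 mM PEP and 0.1 mM ADP over 1 h at room temperature; product ATP is quantified by luciferase luminescence relative to DMSO controls.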

Sequence of Pyruvate kinase (Leishmania mexicana) (Q27686 2-499 E452W): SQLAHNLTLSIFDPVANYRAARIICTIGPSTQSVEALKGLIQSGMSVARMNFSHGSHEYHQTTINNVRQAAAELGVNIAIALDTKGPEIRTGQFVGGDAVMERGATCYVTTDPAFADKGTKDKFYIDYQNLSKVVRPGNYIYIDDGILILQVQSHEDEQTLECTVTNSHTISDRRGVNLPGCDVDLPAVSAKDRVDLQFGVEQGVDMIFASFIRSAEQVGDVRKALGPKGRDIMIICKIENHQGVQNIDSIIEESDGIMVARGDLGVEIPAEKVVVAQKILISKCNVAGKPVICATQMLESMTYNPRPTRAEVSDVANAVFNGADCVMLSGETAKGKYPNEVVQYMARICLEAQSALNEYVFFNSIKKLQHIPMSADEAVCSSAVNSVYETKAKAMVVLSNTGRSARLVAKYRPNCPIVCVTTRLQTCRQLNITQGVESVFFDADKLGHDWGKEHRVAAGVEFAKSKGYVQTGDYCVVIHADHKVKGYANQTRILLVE

SMILES	Potency
O=c1c2ccccc2[se]n1-c1ccccc1	inactive
CN(N=O)c1cc(O)ccc1O	3.16 µM (active)
O=C(O)c1cc[c]([Hg][Cl])cc1	inactive
